# D2 ag-1 = activates the human D2 dopamine receptor; AID 624465; activation, % (no concentration beside the values); 360,000 tested, 0.084% active; P14416; DiscoveRx PathHunter D2 beta-arrestin, luminescence, 90 min; 100% = 57 uM dopamine signal; in the data active means activation above about 40%
# Target sequence (P14416 whole entry, looked up): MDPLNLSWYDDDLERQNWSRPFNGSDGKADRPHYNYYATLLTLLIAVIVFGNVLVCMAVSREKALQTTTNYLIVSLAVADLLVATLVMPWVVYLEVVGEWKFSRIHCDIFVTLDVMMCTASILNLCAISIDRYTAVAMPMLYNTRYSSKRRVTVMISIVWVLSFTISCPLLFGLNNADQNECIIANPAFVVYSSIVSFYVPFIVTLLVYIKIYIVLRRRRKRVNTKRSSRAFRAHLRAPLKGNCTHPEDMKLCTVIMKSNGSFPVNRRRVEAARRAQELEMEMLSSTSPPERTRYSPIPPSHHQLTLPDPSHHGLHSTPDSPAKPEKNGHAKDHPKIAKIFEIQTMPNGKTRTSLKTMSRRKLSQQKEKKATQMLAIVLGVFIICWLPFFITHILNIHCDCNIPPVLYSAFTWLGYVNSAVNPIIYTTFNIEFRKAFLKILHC
#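 Agonist mode: compounds alone added to overnight-plated D2 PathHunter cells for 90 min at 37 C, with 57 uM final dopamine (EC100) defining full response. Beta-arrestin recruitment detected by chemiluminescent reagent, read after 1 h at ambient temperature.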
# D2 PAM-1 = human D2 receptor positive allosteric modulation | P14416 | DiscoveRx D2 beta-arrestin cells, luminescence, 90 min; 100% = 57 uM dopamine signal | potentiation, % (concentration not given with the values) | 360,000 tested, 0.23% active | AID 624464; in the data active means potentiation above about 50%
#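 D2 cells co-treated with compound plus 50 nM dopamine (EC20) for 90 min at 37 deg C to detect potentiation. Beta-arrestin recruitment was read as enzyme-fragment luminescence after 1 h at ambient temperature. Full response was set by 57 uM dopamine.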
# D2 PAM-2 = positively modulates the human D2 dopamine receptor allosterically; 340,000 tested, 0.34% active; HEK293 T-REx D2, calcium flux, EC20 dopamine potentiation; potentiation, % at 10 µM;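 active means potentiation over 3 SD above the plate norm, cut at about 30% in these data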; further: 0% is about no effect
#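 Using a no-wash calcium dye in inducible, force-coupled HEK293 Trex cells expressing D2, we tracked fluorescence each second for 180 s after compound, then for 180 s after EC20 dopamine to detect augmented signalling.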
# D2 antag = antagonizes the human D2 dopamine receptor; 340,000 tested, 2% active; HEK293 TREx D2 cells, calcium flux, dopamine EC80; P14416; inhibition, % at 10 µM; in the data active means inhibition above about 30%; inactive means below that, where a call was filed; further: 0% is about no effect
#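 Tetracycline-induced HEK293 T-REx cells expressing D2 force-coupled to calcium signalling were dye-loaded, exposed to compound for 180 s, then challenged with an EC80 of dopamine; calcium flux was followed kinetically for a further 180 s.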
# D2 ag-2 = D2 dopamine receptor (human) agonism. AID 485358. 340,000 tested, 0.53% active. HEK293 T-REx D2 cells, calcium flux agonist mode. activation, % at 2 µM;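 active means activation over 3 SD above normal in the single-dose calcium agonist read, cut at about 30% in these data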; further: 0% is about no effect
#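 Tetracycline-induced HEK293 T-REx cells with force-coupled D2 receptor, plated overnight at 30 C, loaded with no-wash calcium dye. After a 10 s baseline, compound was pin-added and calcium flux read kinetically for 180 s; calcium rises flagged agonists.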
# * marks the source's active call; other numbers are inactive results; x = no result shown. Rows were chosen to be rich in hits. Some 2.4% of all compounds tested hit in one or more screens of this group.
SMILES,D2 ag-1,D2 PAM-1,D2 PAM-2,D2 antag,D2 ag-2
CC1CCCCC1NC(=O)CCNS(=O)(=O)c1cc(Br)cnc1N (stereo not given),1,-7,3,33*,0
S=C(Nc1cccc(Cl)c1Cl)NC1CCN(Cc2ccccc2)CC1,-3,-39,-18,71*,1
C[C@@H]1C2CC(C/C2=N\NC(=O)c2ccncc2)C1(C)C (stereo not given in full),-3,-5,2,36*,0
Cn1c(-c2nonc2NC(=O)c2ccc(C(C)(C)C)cc2)nc2ccccc21,x,x,2,44*,1
CCC(=O)N1CCc2cc(S(=O)(=O)NC(CC(C)C)C(=O)Nc3ccc(CC)cc3)ccc21 (stereo not given),x,x,8,x,1
COc1ccc(-c2nc3c4ccccc4n(CC(=O)Nc4ccc(C(C)C)cc4)c(=O)n3n2)cc1,x,x,6,x,0
CC(=O)N1c2ccc(S(=O)(=O)N3CCC(C(=O)Nc4cc(C)cc(C)c4)CC3)cc2CC1C (stereo not given),-1,-31,-22,71*,-2
COC(=O)c1ccccc1NC(=O)c1cc2cc(C)ccc2n1C,x,x,-5,x,x
CCOCc1cc(CN2CCN(c3ccccc3OC)CC2)c(O)c2ncccc12,x,x,-9,x,-1
Cc1ccc(-n2ncc3c(SCC(=O)NNC(=O)c4ccco4)ncnc32)cc1,1,-3,32*,-1,0
COc1ccc(C(=O)NCCn2cc(SCC(=O)Nc3ccccc3)c3ccccc32)cc1OC,x,x,14,x,0
CC(CNC(=O)c1ccc(Cn2c(=O)c3cccn3c3cccnc32)cc1)c1ccccc1 (stereo not given),x,x,-3,x,0
O=S(=O)(c1ccccc1)N1CCN(S(=O)(=O)N2CCCCC2)CC1,2,-5,9,38*,-1
Cc1ccc(NNC(=O)c2cc(C)on2)c(C)c1,2,-2,7,-8,1
COc1cccc(NC(=O)Cn2c(=O)n(C)c(=O)c3sc4c(c32)COC(C)(C)C4)c1,-1,-5,-11,43*,0
COc1ccc(-c2sc(Nc3ccccc3)n[n+]2-c2ccc(F)cc2)cc1Br,-5,-10,-4,-9,2
Cc1ccc(C)c(NC(=O)CCc2c(C)n(C)c3cc(-c4ccccc4C)nn3c2=O)c1,x,x,6,x,0
Cc1ccccc1C(=O)Nc1cccc(C(=O)OCc2cc(=O)n3nc(C4CC4)sc3n2)c1,x,x,4,x,x
N/C(=N\c1nc2c(c(=O)[nH]1)CCCC2)Nc1ccccc1,0,11,8,-4,0
COc1ccc(NC(=O)c2cn(-c3ccccc3)nc2-c2ccncc2)cc1,6,-9,-21,68*,-1
CCc1cc2c(cc3c(=O)n(CC(=O)NCCCN4CCCCCC4)nc(CC)n32)s1,-6,-1,-21,33*,-1
Cc1ccc(S(=O)(=O)N(C)c2ccccc2)cc1,-4,4,-4,-1,1
O=C(Nc1ncc(S(=O)(=O)c2ccc([N+](=O)[O-])cc2)s1)c1ccc2ccccc2c1,14,73*,x,x,x
CCOC(=O)CN(C(=O)CSc1nnc2c(n1)[nH]c1ccc(F)cc12)c1ccccc1,-4,-25,-20,72*,0
CC(=O)Nc1ccc(S(=O)(=O)N2CCN(Cc3ccccc3[N+](=O)[O-])CC2)cc1,2,-4,38*,-3,1
SMILES,D2 ag-1,D2 PAM-1,D2 PAM-2,D2 antag,D2 ag-2
O=C(Nc1ccnn1C1CCN(CCCC2CCCC2)CC1)c1ccccc1Cl,-3,-21,-16,-26,5
COCCCNC(=O)Cn1c(=O)n(CCCC(=O)NCc2ccc(C)cc2)c(=O)c2ccccc21,x,x,4,x,1
COc1cc(OC)c(C(=O)NCc2nc(-c3ccccc3)no2)cc1OC,x,x,8,x,0
N/C(=N\OC(=O)c1cc(-c2ccccc2)nc2ccccc12)c1ccccn1,48*,7,-2,24,-2
COc1ccc(C2=Nn3c(nnc3-c3ccccc3)SC2)cc1OC,-2,-3,23,-3,1
COc1ccccc1N1CCN(S(=O)(=O)CCNC(=O)C(c2ccccc2)c2ccccc2)CC1,x,x,4,x,x
COC(=O)c1c(C)[nH]c(C(=O)C(C)Sc2nnc(-c3cc(OC)c(OC)c(OC)c3)o2)c1C (stereo not given),-1,-9,5,32*,-1
Cc1ccc(CNC(=O)c2ccc3c(c2)N(Cc2ccccc2Cl)C(=O)CS3)cc1,x,x,x,x,1
Cc1onc(-c2ccccc2)c1C(=O)N1CCCC(C(F)(F)F)C1 (stereo not given),-3,-7,1,-7,-1
COc1cc(NC(=S)N2CCN(c3ccccn3)CC2)cc(OC)c1OC,1,-4,x,x,x
COC(=O)c1c(CSc2ccc(Cl)cc2)noc1C(=O)NCc1ccco1,3,-12,-20,38*,0
